This note sets out measurements from PubChem BioAssay (NCI).

About 83,000 compounds went through this panel and 20% of them were active in at least one assay; those are over-represented in the sample as a whole.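 A percent growth of 40 corresponds to 60% growth inhibition; 0 means no net growth; -100 means all cells died. Active threshold: below 10.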 Unmarked numbers belong to inactive results. The source made the active and inactive calls.

Test in all cases: NCI-60 one-dose screen, 48 h (100 = growth as untreated, 0 = no growth, -100 = all killed)
The test system of one test is MOLT-4 leukemia. The conditions noted are these: 10 µM.
The test system of another test is SR leukemia. The conditions noted are these: 10 µM.
A further test relates to RPMI-8226 leukemia. The conditions noted are these: 10 µM.
The next test has as its system OVCAR-8 ovarian. The note with it: 10 µM.
The next test has as its system OVCAR-5 ovarian. The note with it: 10 µM.
The next test concerns OVCAR-4 ovarian. The note with it: 10 µM.
The test system of another test is SK-OV-3 ovarian. The conditions noted are these: 10 µM.
The next test has as its system IGROV1 ovarian. The note with it: 10 µM.
A further test relates to OVCAR-3 ovarian. The note with it: 10 µM.
Another test deals with NCI/ADR-RES ovarian. The conditions noted are these: 10 µM.
In another test the test system is T-47D breast. The conditions noted are these: 10 µM.
The subject of a further test is BT-549 breast. The conditions noted are these: 10 µM.
The next test has as its system MDA-MB-435 melanoma. The conditions noted are these: 10 µM.
A further test deals with SW-620 colon. The note with it: 10 µM.
The subject of a further test is MCF7 breast.
The next test deals with HCT-116 colon. The conditions noted are these: 10 µM.
The next test concerns HCC-2998 colon. The note with it: 10 µM.
In the next test the test system is KM12 colon. The note with it: 10 µM.
The test system of the next test is HS 578T breast. The conditions noted are these: 10 µM.

Regarding `COc1cc2c(c(OC)c1OC)-c1ccc(O)c(=O)cc1[C@@H](NC(C)=O)CC2`, the growth is 46.6% in the test on MOLT-4 leukemia; 30.1% with SR leukemia; 40.9% with RPMI-8226 leukemia; 36.7% in the test on OVCAR-8 ovarian; 70.1% in the test on OVCAR-5 ovarian; 46.5% with OVCAR-4 ovarian. Further, the growth in the test on SK-OV-3 ovarian is 66.9%; in the test with IGROV1 ovarian, 51.9%; in the test on OVCAR-3 ovarian it was 3.49% (active); in the test with NCI/ADR-RES ovarian, 74.3%; in the test on T-47D breast it was 18.4%; in the test on BT-549 breast, 59.9%. Further, the growth in the test on MDA-MB-435 melanoma is 45.6%; in the test on SW-620 colon, 50.2%; in the test on MCF7 breast (10 µM) it was 7.81% (active); in the test with MCF7 breast (100 µM) it was -47.9% (active); in the test with HCT-116 colon, 26.1%; in the test on HCC-2998 colon it was 66.9%. In addition, the growth in the test with KM12 colon was 57.4%.
Consider `NC(=O)c1cc([N+](=O)[O-])c(Cl)c([N+](=O)[O-])c1Cl`, for which the growth in the test on MOLT-4 leukemia is -15.3% (active); in the test with SR leukemia, -11.2% (active); in the test with RPMI-8226 leukemia it was 9.48% (active); with OVCAR-8 ovarian, -24.6% (active); with OVCAR-5 ovarian, 78.2%; in the test with OVCAR-4 ovarian, -58.8% (active). For the same compound, the growth with SK-OV-3 ovarian is 101%; in the test on IGROV1 ovarian, 27.6%; with OVCAR-3 ovarian, -97.4% (active); in the test on NCI/ADR-RES ovarian, 20.4%; in the test on T-47D breast, -36.7% (active); with BT-549 breast, 68.3%. Moreover, the growth with MDA-MB-435 melanoma was 11.1%; in the test on SW-620 colon, -79.9% (active); in the test with MCF7 breast (10 µM unless noted) it was -44.4% (active); in the test with HCT-116 colon, -39.2% (active); in the test on KM12 colon, 19.1%.
`O=[P+](O)c1ccccc1`: the growth in the test with MOLT-4 leukemia was 107%; with SR leukemia it was 102%; with RPMI-8226 leukemia, 98.6%; with OVCAR-8 ovarian, 99.9%; in the test with OVCAR-5 ovarian, 108%; in the test with OVCAR-4 ovarian, 114%. In addition, the growth in the test with SK-OV-3 ovarian was 101%; in the test with IGROV1 ovarian it was 115%; in the test on OVCAR-3 ovarian it was 109%; with HS 578T breast, 106%; with NCI/ADR-RES ovarian, 106%; in the test on T-47D breast it was 99.9%. Further, the growth in the test with BT-549 breast was 104%; in the test on MDA-MB-435 melanoma, 118%; with SW-620 colon it was 106%; in the test on MCF7 breast (10 µM unless noted) it was 95.9%; in the test with HCT-116 colon it was 100%; with KM12 colon, 107%.
As for `CC(Cc1ccc2c(c1)OCO2)NN` (stereo not drawn), the growth in the test on MOLT-4 leukemia was 78.4%; with SR leukemia it was 91.6%; in the test on RPMI-8226 leukemia, 91.8%; in the test with OVCAR-8 ovarian, 97.7%; with OVCAR-5 ovarian, 100%; with OVCAR-4 ovarian, 106%. For the same compound, the growth in the test on SK-OV-3 ovarian was 84.8%; with IGROV1 ovarian, 100%; in the test on OVCAR-3 ovarian it was 112%; with HS 578T breast, 93.3%; in the test on NCI/ADR-RES ovarian it was 98.5%; in the test on T-47D breast, 77.5%. The growth in the test on BT-549 breast was 96.7%; in the test on SW-620 colon, 98.7%; in the test on MCF7 breast (10 µM unless noted) it was 91.2%; in the test with HCT-116 colon it was 85.4%; with KM12 colon it was 103%.
For the compound `Oc1c(I)cc(I)cc1I`, the growth in the test with MOLT-4 leukemia was 98.9%; in the test on SR leukemia, 101%; in the test on RPMI-8226 leukemia, 94%; with OVCAR-8 ovarian, 101%; in the test on OVCAR-5 ovarian, 98.6%; with OVCAR-4 ovarian, 104%. In addition, the growth with SK-OV-3 ovarian was 109%; in the test with IGROV1 ovarian it was 112%; in the test with OVCAR-3 ovarian it was 124%; with HS 578T breast it was 119%; in the test with T-47D breast, 103%; in the test with MDA-MB-435 melanoma it was 113%. The growth in the test on SW-620 colon is 107%; in the test with MCF7 breast (10 µM unless noted) it was 95.4%; with KM12 colon, 110%.
As to `O=C(CCl)Nc1ccc(Cl)cc1`, the growth in the test on MOLT-4 leukemia is 32.8%; with SR leukemia, 29.6%; in the test with RPMI-8226 leukemia it was 60.4%; in the test on OVCAR-8 ovarian, 53.3%; in the test with OVCAR-5 ovarian it was 53.5%; with OVCAR-4 ovarian, 17.6%. Besides, the growth was 85.8% in the test with SK-OV-3 ovarian; -4.08% (active) in the test on IGROV1 ovarian; 0.0428% (active) in the test on OVCAR-3 ovarian; 68.3% in the test with NCI/ADR-RES ovarian; 56% in the test on T-47D breast; 48.5% in the test on MDA-MB-435 melanoma. The growth in the test on SW-620 colon was 39.7%; in the test with MCF7 breast (10 µM unless noted), 16.9%; in the test with HCT-116 colon it was 18.9%; in the test with KM12 colon, 67.8%.
For the compound `N#CCc1ccccc1`, the growth in the test with MOLT-4 leukemia is 97.9%; in the test with SR leukemia, 104%; with RPMI-8226 leukemia it was 101%; in the test with OVCAR-8 ovarian it was 105%; in the test with OVCAR-5 ovarian, 101%; in the test with OVCAR-4 ovarian, 94.6%. Besides, the growth in the test on SK-OV-3 ovarian is 98.4%; in the test on IGROV1 ovarian, 115%; in the test on OVCAR-3 ovarian, 111%; with HS 578T breast it was 106%; in the test with NCI/ADR-RES ovarian, 103%; in the test on T-47D breast, 103%. Also, the growth with BT-549 breast is 91.7%; in the test on MDA-MB-435 melanoma, 110%; in the test on SW-620 colon, 100%; with MCF7 breast (10 µM unless noted) it was 97.7%; in the test on HCT-116 colon, 102%; in the test on KM12 colon, 111%.
Turning to `COC1CC2C=C(C)/C=C/C=C/C(=O)NC(c3ccccc3)C/C=C/CCC(O)CC(=O)C2=C1O` (stereo not drawn), the growth in the test on MOLT-4 leukemia is -59.5% (active); in the test with SR leukemia it was 2.86% (active); with RPMI-8226 leukemia, -40.8% (active); with OVCAR-8 ovarian, -69.1% (active); with OVCAR-5 ovarian, -95.6% (active); with OVCAR-4 ovarian, -78.4% (active). Also, the growth is -91.4% (active) in the test with SK-OV-3 ovarian; -90.2% (active) in the test with IGROV1 ovarian; -83.9% (active) in the test on OVCAR-3 ovarian; -51.4% (active) in the test with HS 578T breast; -44.5% (active) with NCI/ADR-RES ovarian; -65.5% (active) in the test on T-47D breast. Moreover, the growth with BT-549 breast was -98% (active); in the test with MDA-MB-435 melanoma it was -90.5% (active); with SW-620 colon it was -75.9% (active); with MCF7 breast (10 µM unless noted), -68.8% (active); in the test with HCT-116 colon, -96.7% (active); in the test with KM12 colon, -76.1% (active).
